In PubChem BioAssay (NCATS):
Records with an inconclusive call do not appear. Unless noted, calls come from the whole dose curve; as a rule, active = well fitted curve in either direction with a large enough effect (not every such curve was filed as active); inconclusive = small, poorly fitted or top-dose-only effect, or another doubt; inactive = flat fitted curve, though single readings scatter.

Experiments:
[1] = AP1 Signaling Pathway (AID 357); conditions: ME-180 AP-1-bla reporter, EGF-induced, beta-lactamase ratio, 5 h; at 17.2 µM (top of the series) unless noted; note: % is set by controls: 0 for no effect and ±100 for the full control effect
Method in brief: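 AP-1-bla ME-180 cells with beta-lactamase reporter under AP-1 response element, stimulated with EC50 EGF; compounds titrated, 5 hours at 37 degrees Celsius. CCF4 read at 460/530 nm ratio; positive and negative modulators judged by AC50.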

[2] = NFAT Signaling Pathway (AID 444); conditions: Jurkat NFAT-bla M1, carbachol, beta-lactamase ratio, 5 h; at 17.2 µM (top of the series) unless noted;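 note: carbachol stimulus at about its EC50 of 1 µM final; % is set by controls: 0 for no effect and ±100 for the full control effect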
Method in brief: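 Read-out: CCF4 FRET ratio (460 nm/530 nm) after 1 h RT dye loading, used for %activity and AC50 from titration series. Cells: Jurkat NFAT-β-lactamase/M1 line, treated with compound plus 1 uM carbachol for 5 h, 37 °C.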

[3] = Stat Signaling Pathway (AID 446); conditions: ME-180 SIE beta-lactamase reporter, IL-6 stimulated, 5 h; at 17.2 µM (top of the series) unless noted;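 note: ME-180 cervical cancer cells given 40 pM IL-6 alongside compound; SIE-controlled beta-lactamase reporter measured as 460/530 nm FRET emission ratio; % is set by controls: 0 for no effect and ±100 for the full control effect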
Method in brief: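 Reporter line: ME-180 cervical carcinoma, SIE-beta-lactamase. Treatment: compound with 40 pM IL-6, 5 hrs, 37 C, in low-serum OPTI-MEM with 10 mM HEPES pH 7.3. Detection: 460/530 nm fluorescence.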

[4] = target: Glucocorticoid receptor (Homo sapiens) (UniProt P04150); test: GR-GFP Redistribution (AID 450;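 active = compounds whose dose series gives a full or clear partial fitted curve of increased nuclear translocation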; note: potency is the fitted concentration of half-maximal effect)
Chain of Glucocorticoid receptor (Homo sapiens) (P04150 whole entry, looked up): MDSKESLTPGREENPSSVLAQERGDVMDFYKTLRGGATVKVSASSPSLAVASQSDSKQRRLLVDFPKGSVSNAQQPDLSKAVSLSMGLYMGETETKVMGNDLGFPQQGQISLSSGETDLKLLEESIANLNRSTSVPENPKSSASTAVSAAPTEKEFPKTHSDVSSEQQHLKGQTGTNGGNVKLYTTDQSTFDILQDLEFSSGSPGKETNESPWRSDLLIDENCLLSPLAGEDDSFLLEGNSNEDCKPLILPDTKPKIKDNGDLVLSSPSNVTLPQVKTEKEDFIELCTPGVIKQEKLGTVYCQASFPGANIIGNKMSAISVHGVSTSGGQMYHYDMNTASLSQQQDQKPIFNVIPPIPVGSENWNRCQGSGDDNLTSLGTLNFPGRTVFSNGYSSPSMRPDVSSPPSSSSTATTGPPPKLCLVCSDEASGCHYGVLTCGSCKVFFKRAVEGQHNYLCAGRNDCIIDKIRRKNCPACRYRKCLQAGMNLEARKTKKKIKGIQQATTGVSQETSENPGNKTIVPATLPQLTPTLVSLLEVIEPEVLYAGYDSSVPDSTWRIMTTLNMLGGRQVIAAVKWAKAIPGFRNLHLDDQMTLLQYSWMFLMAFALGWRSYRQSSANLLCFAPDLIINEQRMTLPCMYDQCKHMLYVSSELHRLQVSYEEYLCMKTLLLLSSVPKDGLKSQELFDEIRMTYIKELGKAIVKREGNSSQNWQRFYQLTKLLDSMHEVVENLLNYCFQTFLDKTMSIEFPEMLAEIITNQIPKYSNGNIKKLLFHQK

CCOC(=O)CCc1c(C)c(C#N)c2nc3ccccc3n2c1-n1ccnc1
inactive: activity change, negative = inhibition [1] -6.27% | activity change, negative = inhibition [2] 10% | activity, negative = inhibition [3] 14.7% | Potency [4] > 20.6 µM

CC(=O)C1=C(O)C(=O)N(c2ccc(C(=O)O)cc2)C1c1ccccc1 (centres undefined)
inactive: activity change, negative = inhibition [1] 5.75% | activity change, negative = inhibition [2] -2% | activity, negative = inhibition [3] 0.835% | Potency [4] > 20.6 µM

COc1ccccc1N(Cc1cc2cccc(C)c2[nH]c1=O)C(=O)C(C)C
inactive: activity change, negative = inhibition [1] -14.8% | activity change, negative = inhibition [2] 11.3% | activity, negative = inhibition [3] -8.46% | Potency [4] > 20.6 µM

CCOC(=O)C(NC=O)(NC(C)(C)C)C(=O)OCC
inactive: activity change, negative = inhibition [1] -2.44% | activity change, negative = inhibition [2] 4.66% | activity, negative = inhibition [3] 24.2% | Potency [4] > 20.6 µM

O=C(Oc1ccccc1)c1c(Cl)cccc1P(=O)(O)O
inactive: activity change, negative = inhibition [1] 7.32% | activity change, negative = inhibition [2] 2.02% | activity, negative = inhibition [3] 5.05% | Potency [4] > 20.6 µM

COc1ccc2[nH]c(C)c(C(=O)CN3CCN(C(=O)c4ccco4)CC3)c2c1
inactive: activity change, negative = inhibition [1] -11.2% | activity change, negative = inhibition [2] -1.42% | activity, negative = inhibition [3] -3.32% | Potency [4] > 20.6 µM

CCc1nc(N2CCOCC2)c(C#N)c2c1CCCC2
inactive: activity change, negative = inhibition [1] -3.85% | activity change, negative = inhibition [2] -21.8% | activity, negative = inhibition [3] -7.54% | Potency [4] > 20.6 µM

O=C(Nc1ccc2c(c1)OCCO2)c1ccc(Br)o1
inactive: activity change, negative = inhibition [1] -1.9% | activity change, negative = inhibition [2] 6.17% | activity, negative = inhibition [3] 6.03% | Potency [4] > 20.6 µM

Cc1c(NS(=O)(=O)c2cccc3nsnc23)c(=O)n(-c2ccccc2)n1C
inactive: activity change, negative = inhibition [1] 16.3% | activity change, negative = inhibition [2] -7.17% | activity, negative = inhibition [3] 0.737% | Potency [4] > 20.6 µM

COc1ccc(C(=O)N2CCC(N3CCN(c4ccccc4)CC3)CC2)cc1OC
inactive: activity change, negative = inhibition [1] 11.1% | activity change, negative = inhibition [2] 20.4% | activity, negative = inhibition [3] -1.54% | Potency [4] > 20.6 µM

Cc1ccc2[nH]c3c(N4CCOCC4)ncnc3c2c1
inactive: activity change, negative = inhibition [1] -7.05% | activity change, negative = inhibition [2] 18.4% | activity, negative = inhibition [3] -10.6% | Potency [4] > 20.6 µM

O=C(O)C1CSC(CCc2ccccc2)N1 (centres undefined)
inactive: activity change, negative = inhibition [1] 19.9% | activity change, negative = inhibition [2] -1.74% | activity, negative = inhibition [3] 27% | Potency [4] > 20.6 µM

Cc1cccc2c1NC(C)CC2C (centres undefined)
inactive: activity change, negative = inhibition [1] 9.08% | activity change, negative = inhibition [2] 11.8% | activity, negative = inhibition [3] 13.3% | Potency [4] > 20.6 µM

CCN(CC)CCCN1C(=O)C(O)=C(C(=O)c2ccc(C)o2)C1c1ccc(C)o1 (centres undefined)
inactive: activity change, negative = inhibition [1] 5.4% | activity change, negative = inhibition [2] -12.9% | activity, negative = inhibition [3] 9.39% | Potency [4] > 20.6 µM

Cc1occc(=O)c1OC(=O)Nc1ccccc1
inactive: activity change, negative = inhibition [1] 9.9% | activity change, negative = inhibition [2] 1.25% | activity, negative = inhibition [3] 7.55% | Potency [4] > 20.6 µM

CC1=CC(c2ccccc2)n2nc(N3C(=O)C4CC=CCC4C3=O)nc2N1 (centres undefined)
inactive: activity change, negative = inhibition [1] 0.952% | activity change, negative = inhibition [2] 13.9% | activity, negative = inhibition [3] 11.6% | Potency [4] > 20.6 µM

CCOC(=O)c1cc(C)n(-c2ccc(OC)c(OC)c2)c1C
inactive: activity change, negative = inhibition [1] -17.8% | activity change, negative = inhibition [2] -1.46% | activity, negative = inhibition [3] -14.1% | Potency [4] > 20.6 µM

CSc1nnc(N(CCC#N)CCC#N)s1
inactive: activity change, negative = inhibition [1] 2.14% | activity change, negative = inhibition [2] 21.3% | activity, negative = inhibition [3] 2.15% | Potency [4] > 20.6 µM

COc1cc(C(=O)Nc2ccc(O)cc2C(=O)O)ccc1OC(C)=O
inactive: activity change, negative = inhibition [1] -6.46% | activity change, negative = inhibition [2] 22.4% | activity, negative = inhibition [3] 6.09% | Potency [4] > 20.6 µM

COc1cc(C(=O)Nc2ccccn2)cc(OC)c1OC
inactive: activity change, negative = inhibition [1] 1.72% | activity change, negative = inhibition [2] 12% | activity, negative = inhibition [3] 25.9% | Potency [4] > 20.6 µM

c1ccc2c(c1)[nH]c1c(N3CCN(C4CCCCC4)CC3)ncnc12
inactive: activity change, negative = inhibition [1] 2.02% | activity change, negative = inhibition [2] -22.7% | activity, negative = inhibition [3] 0.857% | Potency [4] > 20.6 µM

COC(=O)c1ccc(CN(C(C)=O)c2ccccc2)o1
inactive: activity change, negative = inhibition [1] 10.5% | activity change, negative = inhibition [2] -7.2% | activity, negative = inhibition [3] 7.8% | Potency [4] > 20.6 µM

CCCc1nnc(NC(=O)Nc2ccccc2OC)s1
inactive: activity change, negative = inhibition [1] 0.551% | activity change, negative = inhibition [2] 25% | activity, negative = inhibition [3] -4.19% | Potency [4] > 20.6 µM

CC1(C)CC(=O)C=C(NCCO)C1
inactive: activity change, negative = inhibition [1] 20.8% | activity change, negative = inhibition [2] 2.7% | activity, negative = inhibition [3] 12.6% | Potency [4] > 20.6 µM

CCOc1cccc(-c2nn3c(-c4ccco4)nnc3s2)c1
inactive: activity change, negative = inhibition [1] -15.5% | activity change, negative = inhibition [2] -4.59% | activity, negative = inhibition [3] -0.495% | Potency [4] > 20.6 µM

CCOc1ccc2c(c1)n([O-])c1c([n+]2=O)CCCC1
inactive: activity change, negative = inhibition [1] 9.01% | activity change, negative = inhibition [2] -13% | activity, negative = inhibition [3] 1.7% | Potency [4] > 20.6 µM
